# Test results as given in PubChem BioAssay (Tox21).
# Where “and” joins values, the source holds several entries; their conditions need not be identical. Equal values may be shown once. Records with an inconclusive call do not appear. Calls of active or inactive are those of the source. The call rests on the fitted dose curve; in most records, active means well fitted activation curve with a large enough effect in the repeat runs; inconclusive means weak or mixed curves; inactive means flat fitted curve, though single readings scatter.
# Test: A CellTox Green Cytotoxicity Assay to monitor cytotoxicity in HepG2 cells - 32 hour (AID 1224883); further: nearly all actives have a fitted effect of over 50% in size
# Settings: CellTox Green fluorescence; series mostly up to 76.8 µM; cytotoxicity increase: at the top concentration
# From the text: National Center for Advancing Translational Sciences [NCATS]
# NIH Chemical Genomics Center [NCGC]
# U.S. Environmental Protection Agency [EPA]
# National Institutes of Environmental Health Sciences [NIEHS]
# National Toxicology Program [NTP]
# Cell-based models are critical for drug discovery. Determining the natural cytotoxic effects resulting from test compounds is an essential research activity. A CellTox Green Cytotoxicity Assay to monitor cytotoxicity in real time of continues cell culture during 40 hours of the compound treatment was used to screen Tox21 10K library compounds in HepG2 cells. CellTox Green Cytotoxicity Assay is a nonlytic, homogeneous, biofluorescent method to measure cytotoxicity in cell culture after experimental manipulation. The assay system uses a proprietary asymmetric cyanine dye that is excluded from viable cells but preferentially stains the dead cell's DNA. […] Viable cells produce no appreciable increases in fluorescence. Therefore, the fluorescence signal produced by the binding interaction with dead cell DNA is proportional to cytotoxicity.
# The mixture of HepG2 cell suspension and reagents were dispensed at 600cells/6 ul/well in 1536-well tissue culture treated black solid bottom plates using a Multidrop dispenser. After the assay plates were incubated at a 37 C/5% CO2 incubator for 5 hours, 23 nL of compounds dissolved in DMSO, positive and negative controls was transferred to the assay plate by a pintool work station. The plates were incubated at 37 C for 40 hours. The fluorescence intensity were measured at 0h, 8h, 16h, 24h, 32h and 40h time points using ViewLux plate reader during compound treatment.
# On the % scale 0 is the no-effect control and ±100 the full control effect; potency means the concentration at half of the fitted maximal effect.
Compound,cytotoxicity increase,Potency
Clc1cc(Cl)c(-c2c(Cl)c(Cl)cc(Cl)c2Cl)cc1Cl,-17% [at 35.3 µM] (inactive),
CO[Si](CCC1CCC2OC2C1)(OC)OC (stereo not given),3.45% (inactive),
CN(C)CCCN1c2ccccc2CCc2ccccc21,,54.9 µM (active)
Nc1cc(Cl)c([N+](=O)[O-])cc1O,0.609% (inactive),
O=C[C@H](O)[C@H](O)[C@H](O)CO,0.259% (inactive),
O=C(O)Cc1ccc(OCCNC[C@H](O)c2ccccc2)cc1,-8.34% [at 35.3 µM] (inactive),
CN1[C@@H]2CC[C@@H]1CC(OC(=O)C(CO)c1ccccc1)C2 (stereo not given in full),-1.46% [at 35.3 µM] (inactive),
CC(C)=CCCC(C)CCOC(=O)C(C)C (stereo not given),-9.14% (inactive),
CC(C)N=C(N)/N=C(\N)Nc1ccc(Cl)cc1,,26.8 µM (active)
CC(=O)OC1CCCCC1,-4.51% (inactive),
CCN(CC)CCOc1ccc(C(O)(Cc2ccc(Cl)cc2)c2ccc(C)cc2)cc1 (stereo not given),,15.1 µM (active)
O=C(Nc1ccc(Cl)cc1)Nc1ccc(Cl)c(C(F)(F)F)c1,,19 µM (active)
O=C1OC(OC(=O)c2cccnc2Nc2cccc(C(F)(F)F)c2)c2ccccc21 (stereo not given),2.5% [at 35.3 µM] (inactive),
CC(C)=C1CC[C@@H](C)CC1=O,6.66% (inactive),
CC(C)CCOCCC(C)C,-14.4% (inactive),
COc1nccnc1CC(C)C,1.44% (inactive),
CC(=O)OC(OC(C)=O)c1ccc([N+](=O)[O-])o1,,55.9 µM (active)
CCCCCCC(C)Nc1ccc(Nc2ccccc2)cc1 (stereo not given),19.3% (inactive),
CCCCCCCC/C=C\CCCCCCCC(=O)NCc1ccc(O)c(OC)c1,1.2% [at 35.3 µM] (inactive),
CC(C)(C)c1n[nH]c(=O)n(N)c1=O,-10.8% (inactive),

Compound,cytotoxicity increase,Potency
COc1cc(C(=O)NS(=O)(=O)c2ccccc2C)ccc1Cc1cn(C)c2ccc(NC(=O)OC3CCCC3)cc12,3.93% [at 35.3 µM] (inactive),
NCCCCCCNCCCCCCN,-0.0417% (inactive),
CN(C)CCOC(c1ccccc1)c1ccccc1 (tested in a mixture with another compound),8.86% (inactive),
CO[Si](CCCNCCNCCN)(OC)OC,-6.35% (inactive),
CCCC(O)C(O)CO (stereo not given),0.996% (inactive),
COc1cccc(O)c1,-1.18% (inactive),
CCOC(=O)C1=C(C)NC(C)=C(C(=O)OCC)C1c1ccccc1/C=C/C(=O)OC(C)(C)C,20.3% [at 35.3 µM] (inactive),
O=C1NCN(c2ccccc2)C12CCN(CCCC(c1ccc(F)cc1)c1ccc(F)cc1)CC2,,6.74 µM (active)
C/C=C/CO,0.552% (inactive),
COC(=O)[C@]1(C)CCC[C@@]2(C)[C@H]1CC=C1C=C(C(C)C)CC[C@@H]12,,24.5 µM (active)
Cc1cccc(Br)c1,-1.19% (inactive),
Cc1nc(Nc2ncc(C(=O)Nc3c(C)cccc3Cl)s2)cc(N2CCN(CCO)CC2)n1,,26.8 µM (active)
c1cc[nH]c1,5.97% (inactive),
C=C/C=C/C=C/CCCCC,-4.15% [at 15.8 µM] (inactive),
C[Si](C)(C)Cl,-0.795% (inactive),
CCCCCCS,-12.5% (inactive),
O=S(=O)(O)CCCN1CCOCC1,-15.6% (inactive),
NC(=O)c1nc(-c2cccc(-c3cc(F)ccc3OCC(F)(F)C(F)(F)F)c2)n[nH]1,,43.6 µM (active)
O=C(O)c1cccc(Cl)n1,23.4% (inactive),
CCCCCCCCCCCCOC(=O)c1cc(O)c(O)c(O)c1,,48.8 µM (active) and 54.9 µM (active)
